PME-1 inh: PME-1 inhibitors via competitive probe labeling, primary screen, biochemical, fluorescence polarization, FP-Rh probe, HTS; Protein phosphatase methylesterase 1 (Homo sapiens), Q9Y570; recombinant PME-1; inhibition, % at 5.9 µM; hit rate 0.53% among 320,000; AID 2130, 2009;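 active means inhibition above the campaign mean of all compounds plus 3 SD, cut at about 26% in these data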;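 further: competitive labeling of PME-1 active site by serine hydrolase directed probe; 0% = PME-1 with DMSO and 100% = wells lacking PME-1 enzyme; inhibitors block probe labeling so polarization falls and inhibition rises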
Target sequence (Q9Y570 whole entry, looked up): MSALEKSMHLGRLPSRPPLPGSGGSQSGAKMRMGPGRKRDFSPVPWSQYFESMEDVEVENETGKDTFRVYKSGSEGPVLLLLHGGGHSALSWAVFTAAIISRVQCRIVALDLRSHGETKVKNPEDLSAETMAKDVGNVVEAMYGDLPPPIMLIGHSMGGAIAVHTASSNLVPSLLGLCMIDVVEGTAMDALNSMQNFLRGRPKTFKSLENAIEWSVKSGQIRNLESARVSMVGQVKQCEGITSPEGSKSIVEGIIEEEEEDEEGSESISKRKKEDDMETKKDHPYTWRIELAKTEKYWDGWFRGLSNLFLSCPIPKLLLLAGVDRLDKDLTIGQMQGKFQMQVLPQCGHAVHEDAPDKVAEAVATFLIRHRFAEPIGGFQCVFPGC
PAFAH1B3 inh: PAFAH1B3 enzyme inhibitors, primary screen, biochemical, fluorescence polarization, human; recombinant PAFAH1B3, FP-rhodamine probe; inhibition, % at 3.39 µM; hit rate 0.28% among 340,000; AID 492972, 2010;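 active means inhibition above the screen-wide average of all tested compounds plus 3 SD, cut at about 25% in these data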;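 further: 0% = enzyme with DMSO only and 100% = wells lacking PAFAH1B3 protein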
Target sequence (Q15102 whole entry, looked up): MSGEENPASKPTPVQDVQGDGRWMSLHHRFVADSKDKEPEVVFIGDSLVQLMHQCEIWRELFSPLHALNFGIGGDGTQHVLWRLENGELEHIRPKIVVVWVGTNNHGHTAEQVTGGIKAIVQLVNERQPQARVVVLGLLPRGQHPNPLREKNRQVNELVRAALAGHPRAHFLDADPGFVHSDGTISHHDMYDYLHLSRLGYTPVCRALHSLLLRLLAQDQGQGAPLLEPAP
Fam108B inh: mouse Fam108B serine hydrolase inhibitors, primary screen, counter-screen for RBBP9 inhibitor project, biochemical, fluorescence polarization | inhibition, % at 9.51 µM | hit rate 0.33% among 300,000 | AID 1947, 2009 | recombinant Fam108B, FP-Rh probe fluorescence polarization;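 active means inhibition above the screen mean inhibition plus 3 SD, computed separately per campaign, cut at about 18% in these data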;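 further: inhibitors lower polarization as less probe binds the enzyme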
PAFAH2 inh: PAFAH2 enzyme inhibitors, primary screen, biochemical, fluorescence polarization, human; inhibition, % at 3.39 µM; Platelet-activating factor acetylhydrolase 2, cytoplasmic (Homo sapiens), Q99487; recombinant PAFAH2, FP-rhodamine activity probe; AID 492956, 2010; hit rate 0.99% among 340,000;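 active means inhibition above the mean over all tested compounds plus 3 SD, cut at about 30% in these data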;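 further: inhibitors block probe labeling of enzyme so polarization drops; 0% = enzyme with DMSO and 100% = wells lacking PAFAH2 protein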
pPAFAH inh: pPAFAH enzyme inhibitors, primary screen, biochemical, fluorescence polarization, human; inhibition, % at 3.39 µM; Platelet-activating factor acetylhydrolase (Homo sapiens), Q13093; hit rate 1.5% among 330,000; recombinant pPAFAH, FP-rhodamine probe fluorescence polarization; AID 463082, 2010;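 active means inhibition above the mean inhibition across the screen plus 3 SD, cut at about 25% in these data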;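 further: inhibitors block binding of the rhodamine activity-based probe so polarization drops; 0% = enzyme with DMSO and 100% = wells lacking pPAFAH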
PAFAH1B2 inh: PAFAH1B2 enzyme inhibitors, primary screen, biochemical, fluorescence polarization, human; inhibition, % at 3.39 µM; Platelet-activating factor acetylhydrolase IB subunit alpha2 (Homo sapiens), P68402; recombinant PAFAH1B2, FP-rhodamine activity probe; hit rate 1.2% among 340,000;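 active means inhibition above the mean of all tested compounds plus 3 SD, cut at about 24% in these data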;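 further: 0% = enzyme with DMSO and 100% = wells lacking PAFAH1B2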
PAFAH2 FP conf: PAFAH2 enzyme inhibitors, confirmation, biochemical, fluorescence polarization, human; recombinant PAFAH2, FP-rhodamine activity probe; inhibition, % at 3.39 µM; hit rate 65% among 2,300; shares compounds with PAFAH2 inh; AID 493030, 2011;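 active means mean inhibition over three repeats above a set limit taken from the earlier primary screen, cut at about 30% in these data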;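 further: inhibitor blocks binding of rhodamine activity probe so polarization falls; 0% = enzyme with DMSO and 100% = wells lacking PAFAH2 protein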
Active calls of the source: *; nt = no result given. The list is not random: actives were taken first. Their share in the collection is about 2.9%.

SMILES | PME-1 inh | PAFAH1B3 inh | Fam108B inh | PAFAH2 inh | pPAFAH inh | PAFAH1B2 inh | PAFAH2 FP conf
COc1ccc(OC)c(/C=C2\SC(=S)N(C(C(=O)O)c3ccccc3)C2=O)c1 (stereo not given) | 1.9 | 6.0 | -0.3 | 31.8* | 3.5 | -0.4 | 14.8
Cc1ccc(C(=O)NC(=S)N2CCN(c3ccc([N+](=O)[O-])cc3)CC2)cc1 | 4.0 | 3.1 | -0.9 | -6.0 | 1.6 | 0.8 | nt
CC(=O)N1CC=C2C(C#N)=C(N)C(C#N)(C#N)C(CCc3ccccc3)C2C1 (stereo not given) | 11.4 | 10.0 | -1.7 | -5.9 | 3.8 | 12.8 | nt
CCN(CC)S(=O)(=O)c1ccc(O)c(C(=O)OCC(=O)N2CCCC2)c1 | -1.1 | 2.6 | 0.6 | 2.2 | 4.9 | 1.7 | nt
O=C(N/N=C1/C(=O)c2cccc3cccc1c23)c1ccc(Cl)cc1 | 7.3 | 12.1 | 9.8 | 56.4* | 11.4 | 7.0 | 34.7*
OCC[C@H]1C[C@H](O)[C@@H](O)[C@@]2(OCc3ccccc32)O1 | 6.5 | -2.4 | 5.5 | 2.9 | 5.2 | 0.0 | nt
CCOc1ccc(S(=O)(=O)/N=C(/Nc2ccc(C(C)=O)cc2)c2ccccc2)cc1 | nt | 9.0 | nt | 56.8* | 8.5 | -0.7 | 40.7*
COc1cccc(CNC(=O)C(=O)NCCC2CCCCN2S(=O)(=O)c2ccccc2)c1 (stereo not given) | -0.1 | -0.2 | 1.3 | 0.5 | 5.3 | 5.5 | nt
O=C(COC(=O)c1ccccc1C(=O)N1CCN(c2ccccc2)CC1)Nc1ccccc1 | -3.1 | 11.2 | -2.2 | 62.7* | 4.8 | 5.0 | 60.0*
O=C(COC(=O)c1ccccc1C(=O)c1ccc(Cl)cc1)NCc1ccccc1 | 12.0 | 5.5 | -3.5 | 33.6* | 3.8 | 3.8 | 26.4
C=CCNC(=O)COC(=O)/C=C/c1cccs1 | -0.9 | 5.5 | 6.7 | 48.8* | -1.6 | 1.1 | 25.6
Cc1nn(-c2ccccc2C(=O)O)c(=O)c2ccccc12 | -7.3 | 3.2 | -2.5 | -10.1 | 5.5 | 2.1 | nt
O=C(CN1C(=O)S/C(=C\c2ccccc2)C1=O)Nc1cc([N+](=O)[O-])ccc1O | 11.3 | 14.7 | 4.5 | 57.0* | 24.0 | 15.7 | 42.7*
S=C(NCC1CCCO1)NC12CC3CC(CC(C3)C1)C2 (stereo not given) | 0.6 | 8.6 | -3.0 | 23.9 | 4.7 | 17.3 | nt
FC(F)(F)c1ccc(CSc2ccccn2)cc1 | 1.0 | 6.7 | 0.5 | -1.6 | 0.9 | 1.3 | nt
Cc1ccccc1N1CCN(CCN2C(=O)CC(=C3c4ccccc4-c4ccccc43)C2=O)CC1 | 2.1 | 5.2 | 0.3 | -8.0 | 18.4 | -1.0 | nt
COc1ccc(C(=O)OCCN=C2NS(=O)(=O)c3ccccc32)cc1OC | 3.3 | 13.7 | 6.4 | 42.6* | 2.9 | 0.1 | 23.3
O=C(COC(=O)c1ccc2ncsc2c1)NCc1ccc(F)cc1 | -0.4 | 7.0 | nt | 51.3* | -3.0 | 2.7 | 34.0*
O=C(NC(=S)Nc1ccc2c(c1)OCCO2)c1ccc(F)cc1Cl | 0.5 | -4.3 | 0.4 | -3.9 | 2.8 | -2.8 | nt
O=C(COC(=O)c1ccc(CN2CCCC2=O)cc1)Nc1ccc(F)cc1 | 1.7 | 5.9 | nt | 85.5* | 8.4 | 0.4 | 86.3*
O=C1c2cccnc2C(=O)N1CO | -2.5 | -5.7 | 1.0 | 0.1 | 5.0 | 0.2 | nt
O=C(NC1CC1)C1CCN(S(=O)(=O)c2cc(Cl)ccc2Cl)CC1 | 1.4 | 12.0 | 2.8 | 7.6 | 2.6 | 4.1 | nt
Cc1occc1C(=O)NNS(=O)(=O)c1ccc(Cl)cc1 | -13.9 | 5.2 | -1.1 | 3.0 | 6.1 | 19.4 | nt
Cc1ccc(-c2csc3nc(SCC(N)=O)n(Cc4ccccc4)c(=O)c23)cc1 | 5.5 | 4.6 | -4.5 | 7.9 | 8.0 | -3.8 | nt
O=C(NC1CCCN(C2Cc3ccccc3C2)C1)c1ccc(F)cc1Cl (stereo not given) | 0.0 | 1.4 | -2.6 | 42.3* | 1.9 | 1.8 | 16.1
SMILES | PME-1 inh | PAFAH1B3 inh | Fam108B inh | PAFAH2 inh | pPAFAH inh | PAFAH1B2 inh | PAFAH2 FP conf
O=C(COC(=O)c1cc(-c2cccs2)nn1-c1ccccc1)Nc1cccc([N+](=O)[O-])c1 | 6.8 | -6.4 | -3.8 | 32.3* | 2.6 | -4.4 | 38.6*
Cc1ccc(SCC(=O)Nc2oc(C)c3c(C)n[nH]c(=O)c23)cc1C | 3.2 | 6.6 | nt | -5.0 | -0.2 | 2.5 | nt
CC(C)Cn1c(=S)[nH]c2cc(C(=O)O)ccc2c1=O | -8.4 | 3.3 | -1.7 | 2.0 | -0.1 | 19.1 | nt
CN(Cc1ccco1)C(=O)c1cc2c(s1)-c1ccc(Cl)cc1S(=O)(=O)C2 | 1.8 | 3.3 | 4.4 | 51.1* | 1.8 | -1.4 | -10.4
COC(=O)c1ccc(-c2ccc(/C=N/NC(=O)Cc3nnc(N)s3)o2)cc1 | -1.8 | 11.0 | -7.3 | 43.1* | 7.1 | 0.4 | 17.6
COc1ccc(S(=O)(=O)N2CCN(CCc3ccccc3)CC2)c(OC)c1 | 2.8 | 1.0 | 1.3 | 4.9 | -4.3 | 8.7 | nt
CC(OC(=O)C1=COCCO1)C(=O)Nc1ccc(Cl)cn1 (stereo not given) | -2.9 | 4.7 | 1.2 | 10.4 | 2.5 | 5.7 | nt
Cc1ccc(S(=O)(=O)N2CCC(=O)N(CCOC(=O)Nc3ccc(C)c(C)c3)CC2)cc1 | -3.9 | 0.2 | 4.0 | -0.4 | 11.4 | 15.9 | nt
Cc1ccc(NC(=O)COC(=O)/C=C/c2cccs2)cc1 | 4.6 | -4.1 | 2.9 | 80.4* | 5.8 | -3.4 | 73.5*
O=C(COC(=O)c1ccccc1C(=O)c1ccccc1)NCc1ccc(F)cc1 | 1.5 | 4.6 | 1.2 | 43.2* | 3.0 | 1.4 | 35.6*
Cc1cccc(C(=O)OCC(=O)N2CCCC2=O)c1O | -5.6 | 4.3 | nt | 38.1* | -3.2 | 0.6 | 21.5
CCc1ccc(-n2cc(-c3ccc([N+](=O)[O-])cc3)[nH]c2=S)cc1 | 9.3 | -18.4 | -0.2 | -5.7 | -0.5 | 0.0 | nt
N/C(Cc1ccc([N+](=O)[O-])cc1)=N\OC(=O)c1ccco1 | 3.3 | 1.4 | 2.1 | 39.0* | 1.5 | 7.2 | 36.8*
O=C(CCc1ccccc1)N/N=C/c1cccc(O)c1 | 2.3 | 7.1 | 1.8 | 4.2 | -2.7 | -0.1 | nt
CCN(CC)S(=O)(=O)c1ccc(Cl)c(NC(=O)COC(=O)/C=C/c2cc(OC)c(OC)c(OC)c2)c1 | -6.0 | 3.4 | -9.3 | 12.8 | 9.6 | -0.8 | nt
Cc1occc1C(=O)OCC(=O)Nc1ccc(F)cc1 | -2.8 | 4.7 | -4.3 | 72.7* | 7.1 | 0.8 | 61.8*
COc1ccccc1NS(=O)(=O)c1ccc(O)c(C(=O)OCC(=O)N2c3ccccc3CC2C)c1 (stereo not given) | -4.3 | 4.3 | -6.0 | 56.8* | 13.0 | 13.9 | 46.8*
COc1ccccc1NS(=O)(=O)c1ccc(C(=O)Nc2ncccc2O)cc1 | 6.4 | 3.2 | nt | 55.1* | 2.8 | 6.2 | 46.1*
Cc1[nH]c2ccccc2c1C(=O)CSc1cccc[n+]1[O-] | 1.6 | -1.2 | -0.9 | 0.8 | 1.2 | 5.6 | nt
